This passage reports binding signal results from publication PMC10668032, “Altered binding affinity of SIX1-Q177R correlates with enhanced WNT5A and WNT pathway effector expression in Wilms tumor”.

Over roughly 33,000 sequences, “e-score” has its median near -0.053; the highest 2% begin near 0.38. This excerpt belongs to a sample that is enriched for the highest values.

For this assay, the target named is T1, SIX1 homeodomain (reference allele) (human, UniProt Q15475 108-198).
T1 sequence: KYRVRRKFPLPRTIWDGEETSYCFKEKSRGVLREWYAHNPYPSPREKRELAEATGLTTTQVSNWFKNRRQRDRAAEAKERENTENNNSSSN
Briefly: universal protein binding microarray; Universal all-10-mer PBM (8x60K, AMADID 030236), 300 nM GST-tagged protein, Alexa Fluor 488 anti-GST; buffer, salt, pH and temperature not stated (as in Berger); high values mean tight binding. The settings on record: protein: ivt; tags: N-terminal GST; dsDNA, one strand shown. The method in brief: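 Homeodomains carrying a GST tag were produced by in vitro transcription/translation, then quantified by anti-GST western blot against a recombinant GST standard curve. Duplicate applications at 300 nM final concentration were made to universal 'all 10-mer' protein binding microarrays in 8×60K format. The Universal PBM Analysis Suite was used to express binding as 8-mer E-scores.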
As for ATCTACTC, the binding signal came to 0.297 ± 0.0368 E-score. Take CATGTATA: the binding signal came out at 0.223 ± 0.0131 E-score.

On to GTTAGATA, for which the binding signal was determined as 0.248 ± 0.0413 E-score.

For the sequence ATATCCTA, the binding signal came out at 0.415 ± 0.027 E-score. For the sequence CATATTAA, the binding signal was 0.175 ± 0.121 E-score. For CGGGTGTC, the binding signal was 0.439 ± 0.025 E-score. With GGGGACAC, the binding signal was found to be 0.161 ± 0.0585 E-score. For the sequence GGATTATA, the binding signal came to 0.362 ± 0.0571 E-score. Regarding GGTATGGA, the binding signal was 0.252 ± 0.0421 E-score. With GCTATCTA, the binding signal was 0.169 ± 0.00501 E-score.

In the case of CTGATATC, the binding signal is 0.465 ± 0.0148 E-score. Consider GAAACACC, for which the binding signal is 0.189 ± 0.0066 E-score. Regarding AACAGATC, the binding signal came to 0.2 ± 0.0405 E-score. Under ATAGGATA stands 0.415 ± 0.0252 E-score. On to AGGTGTGA, for which the binding signal amounted to 0.204 ± 0.0237 E-score.

For AAGATATG, the binding signal stood at 0.303 ± 0.0441 E-score. Regarding GTATATTA, the binding signal came to 0.267 ± 0.0332 E-score.

Regarding AGGTGATA, the binding signal worked out at 0.418 ± 0.0434 E-score. Consider GTATGAGA, for which the binding signal amounted to 0.167 ± 0.0275 E-score. ATGGCATC: the binding signal amounted to 0.155 ± 0.0404 E-score. Under GAAGACAC stands 0.21 ± 0.0292 E-score; under GCGGATCA, 0.448 ± 0.00571 E-score; under AGACGGGA, 0.2 ± 0.0154 E-score. For the sequence AGGTGTAT, the binding signal turned out to be 0.377 ± 0.0149 E-score. In the case of ATCTACCG, the binding signal is 0.23245 ± 0.00017 E-score. Regarding CAGGATGA, the binding signal stood at 0.183 ± 0.0851 E-score. Regarding GTATCTAA, the binding signal came to 0.374 ± 0.0214 E-score.

As for ATATCACG, the binding signal was found to be 0.456 ± 0.0263 E-score. Consider ATTATAGC, for which the binding signal stood at 0.176 ± 0.0442 E-score. Regarding GATACAAA, the binding signal is 0.252 ± 0.0232 E-score. Regarding CGAGGATC, the binding signal came to 0.333 ± 0.023 E-score. For the sequence ACATATCC, the binding signal came out at 0.381 ± 0.0241 E-score. With ATCAGACC, the binding signal was 0.201 ± 0.00705 E-score.

On to ACCCCCCG, for which the binding signal is 0.168 ± 0.0136 E-score. Take GGGCTAGA: the binding signal was 0.209 ± 0.0223 E-score. As to AGAGTGAG, the binding signal amounted to 0.172 ± 0.0561 E-score. Turning to CAGATATC, the binding signal is 0.456 ± 0.0169 E-score. GAACCCGA: the binding signal stood at 0.19 ± 0.0702 E-score. Under CTGACACC stands 0.468 ± 0.0134 E-score. As for TAATATCA, the binding signal worked out at 0.34 ± 0.0768 E-score. On to AATCCGCC, for which the binding signal worked out at 0.212 ± 0.00218 E-score.

Turning to GCGGATCC, the binding signal is 0.348 ± 0.0564 E-score. Under ATATCGCC stands 0.441 ± 0.0115 E-score.

Take ATGGAGGA: the binding signal is 0.155 ± 0.0279 E-score. Under ATCCAACA stands 0.293 ± 0.0336 E-score; under ACACCTGG, 0.172 ± 0.0558 E-score; under CTCTCCCC, 0.164 ± 0.0775 E-score. As for ATTATAAT, the binding signal is 0.151 ± 0.0936 E-score.

AGGGGGGA: the binding signal amounted to 0.206 ± 0.028 E-score. With CCAGATCA, the binding signal stood at 0.39 ± 0.0106 E-score. For TATCGGAA, the binding signal came to 0.368 ± 0.0234 E-score. In the case of TACAAGTA, the binding signal was 0.162 ± 0.0274 E-score. AAGAGGAT: the binding signal was 0.212 ± 0.00759 E-score.

In the case of GTATCAAC, the binding signal worked out at 0.475 ± 0.0103 E-score. Take ATACAAGA: the binding signal is 0.239 ± 0.0188 E-score. Take ATCATCAC: the binding signal amounted to 0.228 ± 0.00571 E-score. Under AGAAGATC stands 0.231 ± 0.077 E-score; under CAGATCGA, 0.277 ± 0.0349 E-score; under AATATCGG, 0.312 ± 0.0183 E-score. Take ATGATCGG: the binding signal is 0.294 ± 0.0125 E-score. Under CGGGGATC stands 0.396 ± 0.0226 E-score; under CATACCGG, 0.166 ± 0.0474 E-score. As to ATCCGGAA, the binding signal was 0.295 ± 0.0493 E-score.

As for ATACAGTC, the binding signal was 0.163 ± 0.00378 E-score.

For the sequence TAGTATAA, the binding signal came out at 0.199 ± 0.033 E-score. In the case of TGACACCA, the binding signal was found to be 0.466 ± 0.0154 E-score. As to CCACACCG, the binding signal came to 0.151 ± 0.104 E-score.

As for CCATCCCC, the binding signal came out at 0.203 ± 0.0814 E-score. Consider GATCCCAA, for which the binding signal was 0.275 ± 0.0231 E-score. AGGATTAA: the binding signal was 0.243 ± 0.0865 E-score.

On to AATAATAC, for which the binding signal was 0.345 ± 0.0992 E-score. Regarding CAATACGG, the binding signal was 0.178 ± 0.00369 E-score. Consider ATCGCGCG, for which the binding signal was 0.213 ± 0.0714 E-score. On to CCGGATAA, for which the binding signal turned out to be 0.299 ± 0.0306 E-score.

On to ATCATGAG, for which the binding signal came out at 0.23 ± 0.0357 E-score. For the sequence TGATGCCA, the binding signal stood at 0.152 ± 0.025 E-score.

Take ATAGCCTG: the binding signal was determined as 0.205 ± 0.031 E-score. Consider ATCGTTTG, for which the binding signal stood at 0.196 ± 0.0542 E-score. As to ACCCTGAT, the binding signal was 0.3 ± 0.0183 E-score. For GCTATCAA, the binding signal worked out at 0.312 ± 0.0869 E-score.

Consider ATAAATAT, for which the binding signal is 0.168 ± 0.1 E-score. As for ACAGTGAT, the binding signal is 0.199 ± 0.0229 E-score. On to TATCCCAA, for which the binding signal was found to be 0.329 ± 0.0116 E-score. Turning to ACTGACAC, the binding signal worked out at 0.335 ± 0.01 E-score. Take GATCCCCC: the binding signal was found to be 0.47 ± 0.0193 E-score. Under AATACCGC stands 0.386 ± 0.0176 E-score; under GGATTGGA, 0.171 ± 0.00314 E-score.
